Our source for the inhibition values is PubChem BioAssay AID624125 (The Scripps Research Institute Molecular Screening Center, 2012).

Hit rate of the full screen: of about 360,000 compounds, about 2,600 (0.72%) were called active.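 Rule for the calls: active = inhibition above its plate's cutoff, the mean inhibition of sample wells plus 3 SD (cut at about 27% in these data); inactive = the rest.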 This excerpt belongs to a sample that is enriched for actives.

Muscarinic acetylcholine receptor M4 (Homo sapiens), sequence (P08173 whole entry, looked up): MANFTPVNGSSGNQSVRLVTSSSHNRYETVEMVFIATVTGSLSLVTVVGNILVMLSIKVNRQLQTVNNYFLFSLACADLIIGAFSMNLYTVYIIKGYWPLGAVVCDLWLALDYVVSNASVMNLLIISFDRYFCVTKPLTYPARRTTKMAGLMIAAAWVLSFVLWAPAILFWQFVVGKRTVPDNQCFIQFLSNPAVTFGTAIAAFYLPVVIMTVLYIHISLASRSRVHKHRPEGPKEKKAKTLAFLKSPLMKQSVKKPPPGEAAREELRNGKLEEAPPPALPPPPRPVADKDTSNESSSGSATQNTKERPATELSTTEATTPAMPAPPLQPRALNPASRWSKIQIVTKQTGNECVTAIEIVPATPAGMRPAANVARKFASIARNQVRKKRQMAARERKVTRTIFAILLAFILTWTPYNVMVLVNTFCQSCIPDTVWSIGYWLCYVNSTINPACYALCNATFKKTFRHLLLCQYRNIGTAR

This assay has as its target Muscarinic acetylcholine receptor M4 (Homo sapiens) (UniProt P08173). Briefly: CHRM4 blockers of acetylcholine calcium response – CHO cells, Fluo-8 calcium fluorescence, primary screen (AID 624125).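 Note: 0% = acetylcholine EC80 with DMSO and 100% = DMSO without agonist.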 The following applies: CHO-hM4 cells, ACh EC80, Fluo-8 calcium fluorescence; at 3 µM; stronger effect = higher value.
On to `O=C(CNS(=O)(=O)c1ccc(Br)s1)N1CCN(C(=O)c2ccco2)CC1`, for which the inhibition was -1.1% (inactive).
Consider `COc1ccc(CC(=O)Nc2c3c(nn2-c2cccc(Cl)c2)CS(=O)C3)cc1` (stereo not drawn), for which the inhibition was 3.64% (inactive).
On to `OCCC1CN(Cc2cccc(O)c2)CCN1CCc1ccccc1` (stereo not drawn), for which the inhibition is -6.17% (inactive).
For `O=C1CCCC(O)=C1N=Nc1ccc2ncsc2c1` the value was 9.09% (inactive).
As for `CCOC(=O)[C@H]1[C@H]2COc3cc(OC)ccc3[C@@H]2N2C(=O)CN(Cc3ccc(Cl)cc3)C(=O)[C@@]12C`, the inhibition is 2.23% (inactive).
The figure for `CCN(CC(=O)NCc1cccs1)S(=O)(=O)c1ccc(NC(C)=O)cc1` is 16.2% (inactive).
The figure for `CC(O)C(NS(=O)(=O)c1ccc(Cl)cc1)C(=O)OCc1cc([N+](=O)[O-])cc2c1OCOC2` (stereo not drawn) is 5.24% (inactive); for `CCCC[C@@H]1CN=C(N)N1CCc1cc(C(F)(F)F)cc(C(F)(F)F)c1` it is 31.9% (active).
As to `O=C(c1cccs1)C1C(c2ccc(Br)cc2)NC(=S)NC1(O)C(F)(F)F` (stereo not drawn), the inhibition was 77.3% (active).
The figure for `Cc1ccc(S(=O)(=O)NC[C@H]2O[C@@H](n3cnc4c(N)ncnc43)[C@H](O)[C@@H]2O)s1` is -5.46% (inactive); for `Nc1nc(NCc2ccccc2)n(-c2ccccc2)n1` it is -15.7% (inactive); for `COCCn1c(SCC(=O)Nc2ccc(F)cc2F)nc2c(c1=O)SCC2` it is -3.44% (inactive).
Regarding `CCC1CCC/C1=N\NC(=O)c1ccc(Cl)cc1` (stereo not drawn), the inhibition was 6.05% (inactive).
The figure for `O=C(CSCc1ccc([N+](=O)[O-])cc1)Nc1cccc(C(=O)Nc2ccccc2C(=O)O)c1` is 7.83% (inactive); for `CCCCN(CCCC)CCC(O)c1cc2c(Cl)cc(Cl)cc2c2cc(C(F)(F)F)ccc12` (stereo not drawn) it is -6.99% (inactive); for `CCCCN1C(=O)/C(=C2/C=CC=CN2C)SC1=S` it is 28.7% (active).
`CN(CCO)C(=O)c1nc[nH]c1C(=O)N(C)Cc1ccccc1`: the inhibition was -23.3% (inactive).
The figure for `Cc1cc(=O)[nH]c(Nc2cccc(Br)c2)n1` is 4.17% (inactive); for `COc1cccc(CC(=O)N2CCCC(CCC(=O)N3CCN(c4ccccn4)CC3)C2)c1` (stereo not drawn) it is -6.8% (inactive).
The figure for `COc1cc(C(=O)NCc2nnc(SCC(=O)Nc3nc4ccc(C)cc4s3)o2)cc(OC)c1OC` is 1.54% (inactive); for `COc1cccc(OCC(=O)NNC(=O)c2cnccn2)c1` it is 12.6% (inactive).
The figure for `Cc1ccc(C(=O)OCC(=O)NC(=O)Cc2ccccc2)c(O)c1` is 3.16% (inactive); for `Cc1ccc(C)c(N2CCN(C(=O)CCc3nc(-c4cccc(C(F)(F)F)c4)no3)CC2)c1` it is -9.53% (inactive); for `CCCCCCn1c(=O)n2n(c1=O)C[C@]1(OC(=O)NCc3ccc(OC)c(OC)c3)CN(S(=O)(=O)c3ccc(C)cc3)C[C@]1(O)C2` it is -8.79% (inactive).
Consider `O=C1C(Cl)=C(Oc2ccccc2)C(=O)c2ccccc21`, for which the inhibition is 43.5% (active).
For `Cc1ccc(OCc2cc(C(=O)N(C)CCn3ccnc3C)no2)cc1C` the value was -0.14% (inactive).
For `Cc1ccc(S(=O)(=O)N(Cc2ccc(Cl)cc2)c2ccccc2C(=O)NCc2cccnc2)cc1` the value was 2.37% (inactive).
In the case of `ON=C1/C(=N\O)CC2(C/C1=N/O)OCCO2`, the inhibition is 10.7% (inactive).
Turning to `OC(C#CCN1CCOCC1)(c1ccccc1)C1CCCCC1` (stereo not drawn), the inhibition was 10.4% (inactive).
For `O=C(O)C(c1cccs1)C1(O)CCCCC1` (stereo not drawn) the value was 5.22% (inactive); for `CCCC(=O)Nc1ncnc2c1ncn2[C@@H]1O[C@@H]2OP(=O)(O)OC[C@H]2[C@H]1OC(=O)CCC`, -12.4% (inactive).
The figure for `CCN(CC(=O)Nc1ccccc1OC)C(=O)CC1CC2CCC1C2` (stereo not drawn) is 0.94% (inactive).
For `CCCOc1ccc(F)cc1-c1cc(C(=O)Nc2ccc(F)c(Cl)c2)[nH]n1` the value was 28% (active).
Turning to `O=C(N[C@@H](Cc1ccccc1)C(=O)OCc1ccccc1)c1nc[nH]c1C(=O)N[C@@H](Cc1ccccc1)C(=O)OCc1ccccc1`, the inhibition was 2.96% (inactive).
The figure for `Cc1cccc(CSc2nc3c(c(=O)n2C)SCC3)c1` is 30.4% (active); for `COC(=O)c1ccccc1NC(=O)CN(Cc1ccc(Cl)cc1)S(C)(=O)=O` it is 1.99% (inactive); for `CC(=O)NC(c1cccc(F)c1)c1nc(-c2cccc(F)c2)cs1` (stereo not drawn) it is -12% (inactive).
The figure for `CCNC(=S)N(CCN(CC)CC)Cc1cc2cc3c(cc2[nH]c1=O)OCO3` is 1.79% (inactive); for `CCOC(=O)N1CCN(C(=O)c2cn(C)c3ccc(S(=O)(=O)N4CCCC4)cc3c2=O)CC1` it is 58.7% (active).
The figure for `CCc1cccc(NC(=O)COC(=O)c2cc(=O)c3ccccc3o2)c1` is -0.31% (inactive); for `Cc1c(CN2CCCC(C(=O)c3cccc(Cl)c3)C2)c(=O)n(-c2ccccc2)n1C` (stereo not drawn) it is 7.63% (inactive).
Turning to `Cc1n[nH]c(=O)c2c(NC(=O)CSc3cc(Cl)ccc3Cl)oc(C)c12`, the inhibition was -3.66% (inactive).
For `O=c1[nH]c(=O)n(Cc2ccco2)c2c1C(C(F)(F)F)(C(F)(F)F)N=C(c1ccco1)N2` the value was 4% (inactive).
In the case of `C=CCSc1nc(N)cc(=O)[nH]1`, the inhibition was 4.39% (inactive).
`Cn1c(Cc2cccc3ccccc23)nnc1SCC(=O)N1CCN(c2cccc(Cl)c2)CC1`: the inhibition was -1.27% (inactive).
With `CN(C(=O)CSc1nnc(-c2ccc(C(C)(C)C)cc2)n1C)C1CCS(=O)(=O)C1` (stereo not drawn), the inhibition was 0.43% (inactive).
On to `COc1ccc(NS(=O)(=O)c2ccc(Oc3c(C#N)cccc3C#N)cc2)cc1`, for which the inhibition is 15% (inactive).
For `CCCCC(=O)NNC(=S)NC(=O)C(c1ccccc1)c1ccccc1` the value was 59.9% (active); for `CCC1SC(CC)C(=O)N(CC(=O)NC2CCCCC2)C1=O` (stereo not drawn), 4.12% (inactive).
The figure for `Cc1ccc(C(=O)O)cc1S(=O)(=O)NCC1CCCO1` (stereo not drawn) is 0.46% (inactive).
Regarding `Cc1cc2cc(CNC(=O)c3ccc(S(=O)(=O)N4CCOCC4)cc3)ccc2[nH]1`, the inhibition is 28.9% (active).
With `Nc1scc[n+]1Cc1cccc2cccnc12`, the inhibition was -7.43% (inactive).
For `COc1ccc(C(=O)N2CCCCC2c2cc(C(=O)Nc3ccccc3)no2)cc1` (stereo not drawn) the value was -6.76% (inactive).
For `CCc1ccc(/C=N/NC(=O)c2nnn(-c3nonc3N)c2CN2CCc3ccccc32)cc1` the value was 6.06% (inactive); for `O=C(CC1Oc2ccccc2NC1=O)NCCCN1CCN(Cc2ccccc2)CC1` (stereo not drawn), -1.94% (inactive).
For `c1ccc2c(c1)OCC(CNc1ncnc3nc[nH]c13)O2` (stereo not drawn) the value was 65.3% (active); for `CCOC(=O)N1CCN(C(=O)c2ccc3c(c2)N(Cc2ccc(C)cc2)CCS3)CC1`, -7.97% (inactive); for `Nc1nnc(SCC(=O)Nc2ccc3nc(SCC(=O)Nc4ccccc4)sc3c2)s1`, 40.5% (active).
As to `CC1(C)C[C@H]2C3=CCC4[C@@]5(C)CC[C@H](O)[C@](C)(CO)C5CC[C@@]4(C)[C@]3(C)C[C@@H](O)[C@@]2(CO)[C@@H](O)[C@@H]1O` (stereo partly drawn), the inhibition is -13.3% (inactive).
For `CC1(C)C2CC[C@]3(C)C(CC=C4[C@@H]5C[C@@](C)(CO)CC[C@]5(C(=O)O)CC[C@]43C)[C@@]2(C)CC[C@@H]1O` (stereo partly drawn) the value was 45.8% (active); for `CC1O[C@@H](OC2C(O)C(C)O[C@H](OC(=O)[C@]34CCC(C)(C)C[C@H]3C3=CCC5[C@@]6(C)CC(O)C(O[C@@H]7OC(CO)C(O)[C@@H](O)[C@@H]7O)[C@@](C)(C(=O)O)C6CC[C@@]5(C)[C@]3(CO)CC4)C2O[C@H]2OC(C)[C@@H](O[C@@H]3OCC(O[C@@H]4OC(CO)C(O)[C@H](O)C4O)[C@@H](O)[C@@H]3O)[C@H](O)C2O)C(O)C(O)C1O` (stereo partly drawn), 4.49% (inactive); for `COc1ccccc1OCc1nnc(SCC(N)=O)n1-c1ccccc1`, -4.24% (inactive).
The figure for `CCc1ccc(NC2Nc3cc(C)nn3S2)cc1` (stereo not drawn) is 4.8% (inactive); for `O=C(Nc1ccc(Cl)c(C(F)(F)F)c1)C1Cc2c(-c3ccccc3Oc3ccccc3)ccnc2O1` (stereo not drawn) it is 6.27% (inactive).
For `CC(C)(C)N(CC#CCC(O)(c1ccccc1)C1CCCC1)CCO` (stereo not drawn) the value was 31.3% (active); for `COc1cccc(-c2noc(C3CCCN(C(=O)c4ccc(F)cc4)C3)n2)c1` (stereo not drawn), -18% (inactive).
With `COc1ccc(C(=O)O)cc1S(=O)(=O)NCc1cccnc1`, the inhibition was -5.56% (inactive).
The figure for `COc1ccc(S(=O)(=O)/N=C2\C=C(NS(=O)(=O)c3ccccc3)C(=O)c3ccccc32)cc1` is 27.9% (active); for `COc1cccc(CNCCc2c[nH]c3ccccc23)c1OCc1ccccc1F` it is 27.2% (active); for `C[C@H]1[C@H]2c3nc4ccccc4n3C[C@H]1ON2C1CCCCC1` it is -2.5% (inactive).
As to `COc1ccc(S(=O)(=O)N(C)C[C@H]2Oc3ccc(NS(=O)(=O)c4cccs4)cc3CC(=O)N([C@H](C)CO)C[C@H]2C)cc1`, the inhibition was 5.37% (inactive).
The figure for `Cn1c(=O)c2c(SCC(=O)NCC3CCCO3)nc(CC(C)(C)C)nc2n(C)c1=O` (stereo not drawn) is 2.72% (inactive); for `CCOC(=O)C1(Cc2ccccc2C)CCCN(C(=O)CN2C(=O)CSC2=O)C1` (stereo not drawn) it is 4.46% (inactive); for `O=C(NCCc1ccccc1)c1ccc2c(c1)N(Cc1ccccc1)CCS2` it is 35% (active).
As to `Clc1ccc(-c2nnc(-c3ccccc3)nc2N2CCSCC2)cc1`, the inhibition was -4.43% (inactive).
For `C[C@H]1CN([C@@H](C)CO)C(=O)CCCn2nncc2CO[C@@H]1CN(C)S(=O)(=O)c1cccc(C#N)c1` the value was -12.9% (inactive); for `O=[N+]([O-])c1c(NCCO)cc(Sc2nc3ccccc3s2)c2nonc12`, 74.6% (active).
For `CC(=O)N[C@@H](C)C(=O)N1CCC(n2nccc2NC(=O)CCCc2ccccc2)CC1` the value was -1.73% (inactive); for `COc1ccccc1C(CNC(=O)c1cccc(NS(=O)(=O)c2ccc(Br)cc2)c1)N(C)C` (stereo not drawn), 10.7% (inactive); for `CC1CCc2sc(C(=O)N/N=C/C3CCCCC3)cc2C1` (stereo not drawn), -5.14% (inactive).
For `O=C(Nc1c2c(nn1-c1ccc(F)cc1)CS(=O)C2)C12CC3CC(CC(C3)C1)C2` (stereo not drawn) the value was -0.1% (inactive); for `O=C(CN1CCCCC1)N1c2ccccc2Sc2ccc(C(F)(F)F)cc21`, 97.5% (active); for `COC(=O)[C@@]12CCCN1[C@H](c1ccc(-c3ccc(F)cc3)c(OC)c1)[C@H]1C(=O)N(C)C(=O)[C@H]12`, 0.47% (inactive).
For the molecule `CC1CCc2c(sc3c2C2=NS(=O)(=O)CCN2C=N3)C1` (stereo not drawn), the inhibition is -3.55% (inactive).
Regarding `COc1ccc(C(O)(C2CCCCC2)C(CN2CCCC2)c2ccccc2)cc1` (stereo not drawn), the inhibition was 5.79% (inactive).
Turning to `CC1CN(S(=O)(=O)c2ccccc2)C(C)CN1S(=O)(=O)c1ccccc1` (stereo not drawn), the inhibition was -4.76% (inactive).
As to `Cc1cc(NS(=O)(=O)c2ccc(NC(=S)NC(=O)c3ccc(F)cc3Cl)cc2)no1`, the inhibition was 9.04% (inactive).
Take `COc1ccc(NC(=O)C[C@H]2C(=O)N(CCc3ccccc3)C[C@@H]2C)cc1`: the inhibition is -7.17% (inactive).
